In PubChem BioAssay (NCI) one finds growth data, which are given here for 37 compounds.

This is part of a sample that, as a whole, favours compounds with a hit. Of some 83,000 tested, about 20% had one in any assay.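 Interpretation: 100, growth as untreated; towards 0, rising growth inhibition; 0, no net growth; 0 to -100, cell death. Compounds scoring below 10 were considered active.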 Values without a mark were called inactive. The source made the active and inactive calls.

The first assay concerns HCT-116 colon. The experiment in a line: NCI-60 one-dose screen, 48 h (100 = growth as untreated, 0 = no growth, -100 = all killed). The note with it: 10 µM unless noted.
In the case of `ClCCN(CCCl)c1ccc(OCc2ccccc2)cc1`, the growth was 55.9%. `N#CC1(C#N)C(c2ccc(N(CCCl)CCCl)cc2)OC23CCCCC2C1(C#N)C(=N)O3` (stereo not drawn): the growth is 89.2%. Regarding `COC(=O)[C@@H](C)C[C@H](Cc1ccccc1)NC(=O)c1nc([C@@H](C[C@H](C(C)C)N(C)C(=O)[C@@H](NC(=O)[C@H]2CC(=O)CCN2C)C(C)C)OC(C)=O)sc1C(C)C`, the growth was 5.82% (active). Turning to `Nc1ccc2c(c1)oc1ccccc12`, the growth is 99.8%.

With `CNC(=O)Oc1ccc(C(C)(C)C)cc1OC(=O)NC`, the growth was 93%. For `COc1cc2c(cc1OCCCCn1c(-c3cccs3)nc3ccccc31)N=C[C@@H]1CCCN1C2=O`, the growth is 8.65% (active). Turning to `CC[C@H](C)[C@H](NC(=O)C12C3C4C1C1C2C3C41NC)C(=O)N(C)[C@H](C[C@@H](OC(C)=O)c1nc(C(=O)N[C@@H](Cc2ccccc2)C[C@H](C)C(=O)OC)cs1)C(C)C` (stereo partly drawn), the growth is 4% (active). On to `NC(=Nc1ccccc1)N[N+](=O)[O-]`, for which the growth was 101%.

Turning to `C[S+]1C=Cc2ccccc2C1c1ccc(Cl)cc1` (stereo not drawn), the growth is 81.6%. Still for that read-out and setting: as for `CC(C)[C@]12O[C@H]1[C@@H]1O[C@]13[C@]1(O[C@H]1C[C@H]1c4c(C(=O)c5ccccc5)oc(OC(=O)c5ccccc5)c4CC[C@@]13C)[C@@H]2O`, the figure is 5.12% (active); as for `CN(C)CC(C(=O)Cc1ccccc1)c1ccccc1` (stereo not drawn), 2.48% (active); as for `O=C1C=C2C(=CCOC2O)O1` (stereo not drawn), -69.5% (active).

On to `Clc1ccc(N2COOC3(OOC2)C2CC4CC(C2)CC3C4)cc1`, for which the growth is 50.4%. On the same count and under the same terms, for `Nc1ccc2c(c1)Cc1cc(Br)ccc1-2` the value was 98.2%. The same measure, in the same setting: for `O=c1[nH]c2ccc([N+](=O)[O-])cc2c(=O)o1` the value was 103%; for `CN1CC(CNC(=O)OCc2ccccc2)CC2c3cccc4c3c(cn4C)CC21` (stereo not drawn), 31.7%; for `NC(=O)c1c(Br)n(C2OC(CO)C(O)C2O)c2ncnc(N)c12` (stereo not drawn), 3.73% (active). Still for that read-out and setting: for `Cc1cc(N(CCCl)CCCl)ccc1/C=N\NC(=O)c1ccncc1` the value was 78.8%; for `COC(=O)CCC1=C(C)c2cc3[n-]c(cc4nc(cc5[n-]c(cc1n2)c(CCC(=O)OC)c5C)C=C4C)cc3C.[Cd+2]`, 79.8%. As to `CCCC(C)C1(CC)C(=O)NC(=O)N(C)C1=O` (stereo not drawn), the growth is 114%.

For the compound `CC(=O)c1ccc(C(=O)NCC2CCC3(CC2)OOC2(CCCCC2)OO3)cc1`, the growth is 79%.

The test system of a further assay is HCC-2998 colon. The description is as above. The note with it: 10 µM unless noted.
`O=[As](O)(O)c1ccccc1[As](=O)(O)O`: the growth is 101%. With `Clc1ccc(COC(Cn2ccnc2)c2ccc(Cl)cc2Cl)cc1` (stereo not drawn), the growth was 64.2%. Same read-out and setting: as for `CN(C)C(=O)Oc1ccccc1`, the figure is 102%; as for `CC[C@H](C)[C@H](NC(=O)C12C3C4C1C1C2C3C41NC(C)=O)C(=O)N(C)[C@H](C[C@@H](OC(C)=O)c1nc(C(=O)N[C@@H](Cc2ccccc2)C[C@H](C)C(=O)OC)cs1)C(C)C` (stereo partly drawn), 24.1%; as for `COc1ccc(C(=O)c2sc3nc4c(cc3c2N)N2CCC4CC2)cc1OC`, 109%. On the same count and under the same terms, as for `CCC(CC)CC1(C)CC2(C)CCOC2OO1` (stereo not drawn), the figure is 93.4%; as for `ClCCN(CCCl)c1ccc(/C=N\N=C\c2ccc(N(CCCl)CCCl)cc2)cc1`, 45.7%; as for `CCOC(=O)C(Cc1ccc(N(CCCl)CCCl)cc1)NC(=O)C(CC(C)C)NC(C)=O` (stereo not drawn), 50.8%. Take `CNCc1cccnc1`: the growth was 96.6%. Still for that read-out and setting: as for `CCN(CCO)C(Cc1ccccc1)c1ccccc1` (stereo not drawn), the figure is 96.8%; as for `C=CCc1cc2c(cc1OCC)OCO2`, 93.8%. Consider `N#Cc1c(Br)n(C2OC(CO)C(O)C2O)c2ncnc(N)c12` (stereo not drawn), for which the growth was 83.7%. For the compound `NC(=S)c1cn(C2OC(CO)C(O)C2O)c2ncnc(N)c12` (stereo not drawn), the growth was -44.8% (active). On the same count and under the same terms, for `O=P(N1CC1)(N1CC1)N1CCc2ccccc21` the value was 99.5%. As to `COC(=O)[C@@]1(O)C[C@H]2O[C@]1(C)n1c3ccccc3c3c4c(c5c6ccccc6n2c5c31)C(=O)NC4`, the growth was -53.4% (active). On the same count and under the same terms, for `ClCCN(CCCl)c1ccc(OCc2ccccc2)cc1` the value was 89.1%; for `N#CC1(C#N)C(c2ccc(N(CCCl)CCCl)cc2)OC23CCCCC2C1(C#N)C(=N)O3` (stereo not drawn), 95.2%; for `COC(=O)[C@@H](C)C[C@H](Cc1ccccc1)NC(=O)c1nc([C@@H](C[C@H](C(C)C)N(C)C(=O)[C@@H](NC(=O)[C@H]2CC(=O)CCN2C)C(C)C)OC(C)=O)sc1C(C)C`, 24.6%. Still for that read-out and setting: for `Nc1ccc2c(c1)oc1ccccc12` the value was 97.6%; for `CNC(=O)Oc1ccc(C(C)(C)C)cc1OC(=O)NC`, 103%.

For the compound `COc1cc2c(cc1OCCCCn1c(-c3cccs3)nc3ccccc31)N=C[C@@H]1CCCN1C2=O`, the growth is 0.698% (active). As for `CC[C@H](C)[C@H](NC(=O)C12C3C4C1C1C2C3C41NC)C(=O)N(C)[C@H](C[C@@H](OC(C)=O)c1nc(C(=O)N[C@@H](Cc2ccccc2)C[C@H](C)C(=O)OC)cs1)C(C)C` (stereo partly drawn), the growth was 15.9%.

As for `COc1ccc(N(CC(=O)NCCC[Te]c2ccccc2)C(=O)CCSC2=C(C)C(=O)c3ccccc3C2=O)cc1`, the growth is -35.4% (active). Same read-out and setting: as for `NC(=Nc1ccccc1)N[N+](=O)[O-]`, the figure is 98.8%; as for `C[S+]1C=Cc2ccccc2C1c1ccc(Cl)cc1` (stereo not drawn), 103%. For the compound `CC(C)[C@]12O[C@H]1[C@@H]1O[C@]13[C@]1(O[C@H]1C[C@H]1c4c(C(=O)c5ccccc5)oc(OC(=O)c5ccccc5)c4CC[C@@]13C)[C@@H]2O`, the growth is -15.3% (active).

As to `CN(C)CC(C(=O)Cc1ccccc1)c1ccccc1` (stereo not drawn), the growth is 116%.

In the case of `O=C1C=C2C(=CCOC2O)O1` (stereo not drawn), the growth was 93.3%.

On to `Clc1ccc(N2COOC3(OOC2)C2CC4CC(C2)CC3C4)cc1`, for which the growth was 102%. As to `Nc1ccc2c(c1)Cc1cc(Br)ccc1-2`, the growth is 99.7%.

Consider `O=c1[nH]c2ccc([N+](=O)[O-])cc2c(=O)o1`, for which the growth is 102%.

On to `CN1CC(CNC(=O)OCc2ccccc2)CC2c3cccc4c3c(cn4C)CC21` (stereo not drawn), for which the growth is -66.9% (active). Still for that read-out and setting: as for `NC(=O)c1c(Br)n(C2OC(CO)C(O)C2O)c2ncnc(N)c12` (stereo not drawn), the figure is 18.4%. On to `Cc1cc(N(CCCl)CCCl)ccc1/C=N\NC(=O)c1ccncc1`, for which the growth was 107%. The same measure, in the same setting: as for `COC(=O)CCC1=C(C)c2cc3[n-]c(cc4nc(cc5[n-]c(cc1n2)c(CCC(=O)OC)c5C)C=C4C)cc3C.[Cd+2]`, the figure is 95.9%; as for `CCCC(C)C1(CC)C(=O)NC(=O)N(C)C1=O` (stereo not drawn), 97.9%; as for `CC(=O)c1ccc(C(=O)NCC2CCC3(CC2)OOC2(CCCCC2)OO3)cc1`, 108%.
